Test results published in PubChem BioAssay (NCI).
This is part of a sample that, as a whole, favours compounds with a hit. Of some 83,000 tested, about 20% had one in any assay.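 96-well plates, one dose, 48 hours. Percent growth reported; active if below 10.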 Calls of active or inactive are those of the source.

Assays:
Assay in all cases: NCI-60 one-dose screen, 48 h (100 = growth as untreated, 0 = no growth, -100 = all killed)
Details in all cases: 10 µM unless noted
HCT-15 colon = tested on: HCT-15 colon
HT29 colon = tested on: HT29 colon
SNB-19 CNS = tested on: SNB-19 CNS
U251 CNS = tested on: U251 CNS
PC-3 prostate = tested on: PC-3 prostate
SK-MEL-5 melanoma = tested on: SK-MEL-5 melanoma
UACC-62 melanoma = tested on: UACC-62 melanoma
LOX IMVI melanoma = tested on: LOX IMVI melanoma
SK-MEL-28 melanoma = tested on: SK-MEL-28 melanoma
SK-MEL-2 melanoma = tested on: SK-MEL-2 melanoma
EKVX NSCLC = tested on: EKVX NSCLC
SN12C renal = tested on: SN12C renal
UO-31 renal = tested on: UO-31 renal
TK-10 renal = tested on: TK-10 renal
ACHN renal = tested on: ACHN renal
CAKI-1 renal = tested on: CAKI-1 renal
A498 renal = tested on: A498 renal
CCRF-CEM leukemia = tested on: CCRF-CEM leukemia
MOLT-4 leukemia = tested on: MOLT-4 leukemia
SNB-75 CNS = tested on: SNB-75 CNS

Measured: growth

Nc1nc(Nc2ccccc2)c2ncn(Cc3cc4c(cc3Br)OCO4)c2n1
active: HCT-15 colon 6.74% | HT29 colon -34% | U251 CNS 3.29% | SK-MEL-5 melanoma -6.17% | SN12C renal 7.96% | A498 renal -3.53%
inactive: SNB-19 CNS 17.3% | PC-3 prostate 16.2% | UACC-62 melanoma 33.6% | LOX IMVI melanoma 12.9% | SK-MEL-28 melanoma 52% | SK-MEL-2 melanoma 36.9% | EKVX NSCLC 44.7% | UO-31 renal 40.3% | TK-10 renal 35.1% | ACHN renal 16.9% | CAKI-1 renal 18.2% | CCRF-CEM leukemia 11.2% | MOLT-4 leukemia 10.4%

CCOC(=O)/C(C#N)=C(\C)CCc1ccccc1
inactive: HCT-15 colon 87.7% | HT29 colon 98.6% | SNB-19 CNS 104% | U251 CNS 96.4% | PC-3 prostate 92.7% | SK-MEL-5 melanoma 98.4% | UACC-62 melanoma 110% | LOX IMVI melanoma 96.9% | SK-MEL-28 melanoma 97.7% | SK-MEL-2 melanoma 106% | EKVX NSCLC 105% | SN12C renal 118% | UO-31 renal 99.6% | TK-10 renal 140% | ACHN renal 101% | CAKI-1 renal 80.9% | A498 renal 77.9% | CCRF-CEM leukemia 102% | MOLT-4 leukemia 153%

CC1Cc2c(Cl)ncnc2N(C)c2ccc(O)cc21 (centres undefined)
inactive: HCT-15 colon 67.3% | HT29 colon 74.7% | SNB-19 CNS 44.4% | U251 CNS 36% | PC-3 prostate 31.4% | UACC-62 melanoma 33.8% | LOX IMVI melanoma 11.9% | SK-MEL-28 melanoma 27.8% | SK-MEL-2 melanoma 27% | EKVX NSCLC 51.3% | SN12C renal 82.6% | UO-31 renal 22.5% | TK-10 renal 94.5% | ACHN renal 84.9% | CAKI-1 renal 89.2% | A498 renal 94.1% | CCRF-CEM leukemia 82.5% | MOLT-4 leukemia 67.6%
active: SK-MEL-5 melanoma -78.9%

O=C(Nc1cccc(F)c1)c1cc(=O)[nH]c2cc(Br)ccc12
active: HT29 colon 9.92%
inactive: HCT-15 colon 28.6% | U251 CNS 36% | PC-3 prostate 43.8% | SK-MEL-5 melanoma 32% | UACC-62 melanoma 34.4% | LOX IMVI melanoma 43.1% | SK-MEL-28 melanoma 62.3% | SK-MEL-2 melanoma 41.2% | EKVX NSCLC 63% | SN12C renal 60% | UO-31 renal 51.5% | TK-10 renal 69.8% | ACHN renal 57% | CAKI-1 renal 33.8% | A498 renal 30.8% | CCRF-CEM leukemia 58.8% | MOLT-4 leukemia 45.8%

CC1Cc2c(Cl)ncnc2N(C)c2ccc(Cl)cc21 (centres undefined)
active: HCT-15 colon 6.68% | HT29 colon -0.897% | SK-MEL-5 melanoma -86.9% | LOX IMVI melanoma -69.3% | SK-MEL-2 melanoma -27.7% | SN12C renal 2.41% | CAKI-1 renal 8.59% | A498 renal -34.9% | MOLT-4 leukemia 8.07%
inactive: SNB-19 CNS 25.2% | U251 CNS 18.8% | PC-3 prostate 13.9% | SK-MEL-28 melanoma 20.6% | EKVX NSCLC 14.2% | UO-31 renal 19.6% | TK-10 renal 11.2% | ACHN renal 11.8% | CCRF-CEM leukemia 19.4%

CCN1CCN(CC(=O)Nc2nc3ccc(NCc4ccc(Cl)cc4)cc3s2)CC1
inactive: HT29 colon 19.6% | SNB-75 CNS 103% | SNB-19 CNS 79.6% | U251 CNS 58.2% | PC-3 prostate 52.7% | LOX IMVI melanoma 16.9% | SK-MEL-28 melanoma 24.7% | SK-MEL-2 melanoma 86.4% | EKVX NSCLC 86.3% | SN12C renal 68.4% | UO-31 renal 59.6% | TK-10 renal 96.8% | ACHN renal 83.3% | CAKI-1 renal 68.3% | A498 renal 58.4% | CCRF-CEM leukemia 50%
active: SK-MEL-5 melanoma -37.9% | UACC-62 melanoma -12%

O=C(OCc1ccc2c(Cl)cc(Cl)c(O)c2n1)N1CCNCC1
inactive: HCT-15 colon 18.5% | HT29 colon 80.6% | SNB-19 CNS 37% | U251 CNS 16.2% | PC-3 prostate 29.8% | SK-MEL-5 melanoma 35.7% | UACC-62 melanoma 24.5% | LOX IMVI melanoma 32.7% | SK-MEL-28 melanoma 70.4% | SK-MEL-2 melanoma 59.1% | EKVX NSCLC 33.1% | SN12C renal 32% | UO-31 renal 15.3% | TK-10 renal 52.1% | ACHN renal 14% | CAKI-1 renal 27% | A498 renal 24.3% | CCRF-CEM leukemia 26.1% | MOLT-4 leukemia 33.5%

CCOC(=O)CCC[P+](c1ccccc1)(c1ccccc1)c1ccccc1
inactive: HCT-15 colon 102% | HT29 colon 70.2% | SNB-19 CNS 96% | U251 CNS 52.6% | PC-3 prostate 69.5% | SK-MEL-5 melanoma 48.5% | UACC-62 melanoma 65% | LOX IMVI melanoma 83% | SK-MEL-28 melanoma 83.8% | SK-MEL-2 melanoma 85.4% | EKVX NSCLC 75.5% | SN12C renal 82% | UO-31 renal 87.5% | TK-10 renal 95.9% | ACHN renal 97.9% | CAKI-1 renal 101% | A498 renal 86.3% | CCRF-CEM leukemia 72.6% | MOLT-4 leukemia 72%
